# The list is not random: actives were taken first. Their share in the collection is about 3.2%.
# GoLoco inh red: inhibitors of human Gai1-RGS12 GoLoco interaction (red fluorophore). Potency, µM (titrated, usually from 61.6 µM), inactives show at the top dose activity, negative = inhibition, actives largely listed as inhibitors. Gai1:RGS12 GoLoco peptide FP, rhodamine, 10 min. P63096. 0.44% of 230,000 active. AID 880; active = well fitted inhibition curve with a large enough effect, not every such curve was filed as active; inactive = no such curve, though single readings can be large or run the other way; also: nearly all actives have a fitted effect of over 30% in size
# Tau fibril FP: blocks human tau fibril formation measured by polarization | Potency, µM (series often up to 57.7 µM), without a hit: at the highest dose activity, negative = inhibition, actives largely listed as inhibitors | K18 P301L tau heparin fibrillization, Alexa594 FP, 6 h | 0.39% of 280,000 active; also: nearly all actives have a fitted effect of over 55% in size
# Target sequence (P10636 561-689 P618L limits assumed): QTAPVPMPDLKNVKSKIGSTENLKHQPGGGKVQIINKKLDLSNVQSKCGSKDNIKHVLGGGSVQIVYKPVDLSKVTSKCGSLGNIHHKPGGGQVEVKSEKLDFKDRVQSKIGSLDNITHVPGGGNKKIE
#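 Recombinant K18 P301L […], labeled with Alexa 594 at 0.24 uM over 15 uM unlabeled; heparin inducer 20 uM final; 37 C, 6 hr; FP endpoint.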
# Tau fluor cs: counter-screen for tau fibril formation inhibitors | Potency, µM (top dose mostly 57.7 µM), for inactives: at the top dose activity change, negative = decrease | tau K18 P301L Alexa594 fluorescence, heparin fibrillization | 0.93% of 280,000 active | AID 1463; also: nearly all actives have a fitted effect of over 55% in size
#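 Human tau K18 P301L (15 uM unlabeled, 0.24 uM Alexa 594-labeled) in 100 mM sodium acetate pH 7 with 20 uM heparin, 6 hr at 37 C. ThT 30 uM added, 1 hr ambient; Alexa 594 FP and total fluorescence read at 555/632 nm.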
# Tau fibril ThT: blocks human tau fibril formation measured by thioflavin T; P10636; recombinant tau K18 P301L (four-repeat tau fragment), heparin-induced fibrillization, ThT fluorescence; Potency, µM (highest dose often 57.4 µM), for inactives: at the top dose activity, negative = inhibition, usual class: inhibitors; 2.1% of 270,000 active; AID 1460; also: nearly all actives have a fitted effect of over 55% in size
#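 K18 P301L tau (15 uM + 0.24 uM Alexa 594-tagged), heparin 20 uM, NaOAc pH 7, 6 h 37 C; ThT 30 uM, 1 h RT, ex 450/em 510 nm.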
# TRb-SRC2 inh: TRbeta-SRC2 interaction inhibition; P10828; TRbeta-SRC2 peptide binding, fluorescence polarization; receptor liganded with 1 µM T3; Potency, µM (doses to about 106 µM), for inactives: top-dose activity change, negative = inhibition, actives largely listed as inhibitors; 0.065% of 280,000 active;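 also: plate controls were bound peptide for no effect and peptide without receptor for full effect; nearly all actives have a fitted effect of over 50% in size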
# Target sequence (P10828 whole entry, looked up): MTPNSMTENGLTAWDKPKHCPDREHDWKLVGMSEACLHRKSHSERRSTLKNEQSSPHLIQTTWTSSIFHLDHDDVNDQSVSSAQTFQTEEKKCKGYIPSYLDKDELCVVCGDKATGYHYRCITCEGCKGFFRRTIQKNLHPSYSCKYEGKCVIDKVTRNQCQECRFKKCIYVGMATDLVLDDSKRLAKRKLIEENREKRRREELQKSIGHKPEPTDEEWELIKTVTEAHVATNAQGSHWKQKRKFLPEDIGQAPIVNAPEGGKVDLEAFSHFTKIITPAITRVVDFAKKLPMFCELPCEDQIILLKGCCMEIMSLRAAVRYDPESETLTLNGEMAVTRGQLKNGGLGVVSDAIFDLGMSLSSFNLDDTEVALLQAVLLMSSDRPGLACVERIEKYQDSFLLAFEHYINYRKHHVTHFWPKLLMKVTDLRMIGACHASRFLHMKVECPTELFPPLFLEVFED
#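 Decrease in fluorescence polarization of 20 nM Texas Red SRC2 coactivator peptide flagged inhibition of its binding to 0.6 uM TRb LBD; 1 uM T3 included, incubation 5 hr, ex 555/em 632 nm.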
# TR SRC2 fluor cs: Texas Red fluorescence interference in TRb-SRC2 counter-screen; TRb/SRC2 Texas Red total fluorescence interference; Potency, µM (titrated, usually from 106 µM), for inactives: top-dose fluorescence change, negative = quenching; 0.29% of 280,000 active; active = well fitted curve in either direction with a large enough effect; inconclusive = small, poorly fitted or top-dose-only effect
#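 Human TRβ ligand-binding domain (0.6 uM) and Texas Red SRC2 peptide (20 nM) in Tris buffer with 1 uM T3 and 5% DMSO were incubated with pinned compound for 5 hr at ambient temperature. Total fluorescence was computed as S + 2P (555/632 nm).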
# * marks the source's active call; other numbers are inactive results; ? = inconclusive; · = no result shown; [ ] = dose if it differs, or a comment. Unless noted, calls follow the shape of the dose curve; as a rule, active = well fitted curve in the direction sought with a large enough effect; inconclusive = small, poorly fitted or top-dose-only effect, or another doubt; inactive = no such curve, though single readings can be large; an effect the other way counts as inactive or inconclusive. Unless noted, % is scaled to controls: 0 for no effect and ±100 for the full control effect; potency is read from the fitted curve at half-maximal effect.
SMILES,GoLoco inh red,Tau fibril FP,Tau fluor cs,Tau fibril ThT,TRb-SRC2 inh,TR SRC2 fluor cs
CC(Sc1cccc[n+]1[O-])C(=O)Nc1cccc([N+](=O)[O-])c1 (stereo not drawn),2%,-7%,-7%,-2%,-4%,-1%
CCOc1ccc(/C=C2\SC(=S)NC2=O)cc1OC,13%,-4%,-18%,?,3%,-7%
COC(=O)C(C)Sc1nnc2cc(C)c3cc(C)cc(C)c3n12 (stereo not drawn),·,-3%,-11%,-11%,-29%,0.071µM*[quencher]
O=C(Nc1cccc(F)c1)C1CCN(c2nc3ccccc3nc2C(F)(F)F)CC1,·,?,?,-1%,0%,2%
CC(=O)c1ccc(NC(=O)Nc2sc3nc4n(c(=O)c3c2C)CCC(C)CC4)cc1 (stereo not drawn),·,?,13µM*[quencher],?,11%,-8%
CC(C)CCNC(=O)c1c[nH]c2ccc(S(=O)(=O)Nc3cccc(C(F)(F)F)c3)cc2c1=O,·,14µM*,?,6%,0%,1%
Cc1ccn2c(Nc3ccccc3)c(-c3c[nH]c4ccccc34)nc2c1,·,?,11µM*[quencher],?,0%,?
O=C(N/N=C/c1ccc(-c2cccc([N+](=O)[O-])c2)o1)c1cccs1,5%,0%,-13%,?,-4%,-2%
COc1c(O)c(O)cc2c1oc1c3ccccc3oc(=O)c21,-30%,?,10µM*[quencher],7.9µM*,10%,-10%
O=S(=O)(Nc1nc2ccccc2nc1Nc1ccc2c(c1)OCCO2)c1cccs1,5%,15%,?,13µM*,0%,-19%
CCn1ncc(NC(=O)Nc2cccc(C(F)(F)F)c2)c1C(N)=O,3%,6%,1%,10%,-2%,1%
CCOc1ccc(NC(=O)CCCc2nc(-c3cccc(OC)c3)no2)cc1,·,-2%,?,?,4%,?
CCC(C)c1cc([N+](=O)[O-])cc([N+](=O)[O-])c1OC(=O)OC(C)C (stereo not drawn),·,·,·,·,1%,-2%
Cc1c(O)ccc(/C(Cc2ccc3ccccc3n2)=N\N)c1O,21%,9%,11µM*[quencher],7.1µM*,-4%,-2%
O=C1C(Cl)=C(NCCN2CCOCC2)C(=O)c2ncccc21,4%,?,?,13µM*,?,-16%
CCOc1cc(/C=C2\C(=O)N(Cc3ccco3)C(C)=C2C(=O)OC)ccc1O,-29%,?,?,28µM*,-10%,1%
CCOC(=O)c1c(S(=O)(=O)N2CCCC(C(=O)NCc3ccc(Cl)cc3)C2)c(C)n(C)c1C (stereo not drawn),·,6%,0%,4%,0%,-10%
COC(=O)CCC(=O)OC1(C)C(=O)C2=CN(Cc3ccc(OC)cc3)C(c3ccc(OC)cc3)=CC2=C(Br)C1=O (stereo not drawn),26%[14.2 µM],5%[11.6 µM],-17%[11.6 µM],-16%[11.5 µM],0%[11.2 µM],-3%[11.2 µM]
COc1ccccc1-c1noc(-c2ccc(N3CCN(c4ccccc4)CC3)c([N+](=O)[O-])c2)n1,·,1%,-18%,?,4%,-1%
CCCCN(CCCC)CCCNC(=O)c1cc(-c2ccc(Cl)s2)nc2ccccc12,·,-10%,?,-15%,-10%,0.79µM*[quencher]
CC(C)OP(=O)(OC(C)C)/C(C=O)=N\Nc1ccc([N+](=O)[O-])cc1,-4%,5%,-11%,16µM*,0%,-6%
[C-]#[N+]/C(C#N)=C\c1cc(C(C)(C)C)c(O)c(C(C)(C)C)c1,2%,?,?,25µM*,-3%,-3%
CC(=O)c1ccc(Nc2ccc3cc(S(=O)(=O)N4CCCC4)ccc3n2)cc1,·,22µM*,11µM*[quencher],5%,-10%,-1%
CC(=O)/C(=C/c1ccc(N(C)C)cc1)C(=O)c1ccccc1,28%,6%,?,18µM*,-4%,-4%
COc1ccc(NC(=O)/C(C#N)=C\C=C\c2ccco2)cc1,14%,13%,-9%,2.5µM*,4%,4%
SMILES,GoLoco inh red,Tau fibril FP,Tau fluor cs,Tau fibril ThT,TRb-SRC2 inh,TR SRC2 fluor cs
C=CCN1C(=O)CS/C1=C(\C#N)S(=O)(=O)c1ccc(C)cc1,185%,-2%,-15%,-21%,?,40µM*[fluorescent]
COc1ccc(N2CCN(c3nc(-c4cccs4)nc4ccccc34)CC2)cc1,11%,-4%,?,?,6%,-3%
Cc1ccc2occ(CC(=O)N3CCN(c4cccc(Cl)c4)CC3)c2c1,·,-6%,-21%,-15%,6%,-16%
O=C(Nc1ccc(Cl)cc1)Nc1ccc(N2CCOCC2)cc1,4%,14%,?,?,-1%,-2%
Cc1ccc2c(=O)c3cccc(CC(=O)O)c3oc2c1C,·,·,·,·,0%,-23%
O=C1CCCC2=C1Sc1ccc(Cl)cc1N2,-1%,15%,-15%,6.3µM*,-1%,-4%
CCOC(=O)C1=C(C)NC2=C(C(=O)CC(C)(C)C2)C1c1cccc(C)n1 (stereo not drawn),-10%,1%,-1%,2%,-1%,-3%
N#CC1(C#N)C(c2ccccc2)OC23CCCCC2C1(C#N)C(=N)O3 (stereo not drawn),-126%,-3%,-7%,-14%,45µM*,?
CCCCCCCCCCCO,·,·,·,·,0%[201 µM],-2%[201 µM]
Cc1[nH]c2ccccc2c1CCNC(=O)c1ccc2c(c1[N+](=O)[O-])C(=O)c1ccccc1C2=O,-1%,1%,8.9µM*[quencher],?,3%,-7%
O=C(Oc1ccc(NC2=C(Cl)C(=O)c3ccccc3C2=O)cc1)c1ccc([N+](=O)[O-])cc1,2%,?,2.8µM*[quencher],3.2µM*,-9%,-33%
N#Cc1c(Nc2ccc(Cl)cc2)s[nH]c1=O,1%,20µM*,-20%,·,2%,1%
CCSCCOC(=O)C1=C(C)NC(=O)NC1c1ccccc1 (stereo not drawn),1%,-9%,-18%,-13%,-3%,-2%
Cc1ccc(OCC(=O)c2cc(C)c(C)cc2C)c([N+](=O)[O-])n1,21%,?,?,16µM*,-20%,2%
O=C(Nc1cccc(Cl)c1)c1cc(-c2ccc3c(c2)OCCO3)on1,·,?,-20%,?,-10%,10µM*[quencher]
CCN1/C(=C2\C(=O)N(C)C(=S)N2C)C=Cc2cc(OC)ccc21,-6%,-9%,-9%,-18%,1%,9%

# Compound activity as filed in PubChem BioAssay.
